# Source: PubChem BioAssay AID2551 (National Center for Advancing Translational Sciences (NCATS), 2010)
# Hit rate of the full screen: of about 310,000 compounds, about 17,000 (5.5%) were called active. Another 11% or so got no clear call; they are omitted. Calls come from the whole dose curve; as a rule, active = well fitted inhibition curve with a large enough effect; inconclusive = small, poorly fitted or top-dose-only effect, or effect the other way; inactive = no such curve, though single readings can be large or run the other way. For the sample, actives were picked, then their nearest neighbours and some compounds at random.
# Target: Nuclear receptor ROR-gamma (Mus musculus) (UniProt P51450)
# Sequence (P51450 whole entry, looked up): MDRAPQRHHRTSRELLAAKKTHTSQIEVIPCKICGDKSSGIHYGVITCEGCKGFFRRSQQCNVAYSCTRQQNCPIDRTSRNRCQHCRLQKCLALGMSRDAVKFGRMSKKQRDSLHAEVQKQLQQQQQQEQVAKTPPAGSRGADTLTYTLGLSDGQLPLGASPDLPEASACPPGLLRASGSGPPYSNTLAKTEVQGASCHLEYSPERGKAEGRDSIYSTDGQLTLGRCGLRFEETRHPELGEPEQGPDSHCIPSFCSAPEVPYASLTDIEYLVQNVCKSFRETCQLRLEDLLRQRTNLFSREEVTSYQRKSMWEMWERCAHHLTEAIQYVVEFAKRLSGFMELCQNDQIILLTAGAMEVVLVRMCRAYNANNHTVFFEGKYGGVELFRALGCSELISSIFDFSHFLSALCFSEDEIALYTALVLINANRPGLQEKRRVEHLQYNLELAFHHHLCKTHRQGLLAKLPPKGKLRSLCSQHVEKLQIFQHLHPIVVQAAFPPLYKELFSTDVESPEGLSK
# Assay: qHTS for inhibitors of ROR gamma transcriptional activity; note: nearly all actives have a fitted effect of over 60% in size
# Conditions: Drosophila S2 Gal4-RORgamma UAS-luciferase reporter, 20 h; series mostly up to 53.6 µM; activity change, negative = inhibition: at the top concentration
# How it was run: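 Drosophila Schneider cells stably carrying a metallothionein-driven Gal4 DBD–ROR gamma fusion and a UAS-Photinus luciferase reporter were exposed to compound for 1 hr, then induced with copper sulfate (700 uM final) for 20 hr at ambient temperature before luminescence reading.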
# % is set by controls: 0 for no effect and ±100 for the full control effect; potency is the fitted concentration of half-maximal effect.
Compound,"activity change, negative = inhibition",Potency
COc1ccccc1OCCn1c(SCC(N)=O)nc2ccccc21,17.5% (inactive),–
Cc1ccc(C(CNC(=O)Nc2cccc(C)c2)N2CCN(C)CC2)cc1 (stereo not drawn),-13% (inactive),–
Cc1nn(-c2ccccc2)c(Cl)c1/C=C/C(=O)c1ccc(O)cc1,33.8% (inactive),–
CCOC(=O)c1sc(NC(=O)c2cc(S(=O)(=O)N3CCOCC3)ccc2C)nc1C,5.65% (inactive),–
O=C1C(=O)N(CCCN2CCOCC2)C(c2ccc([N+](=O)[O-])cc2)/C1=C(\O)c1ccc2c(c1)OCCO2 (stereo not drawn),-5.32% (inactive),–
Cc1nn(C)cc1CNC(=O)Nc1ccc(Cl)cc1,41.3% (inactive),–
CC(NC(=S)Nc1ccccc1)C(c1cccs1)N1CCOCC1 (stereo not drawn),–,11.2 µM (active)
COc1ccc(-n2c(=S)[nH]c3sc4c(c3c2=O)CCc2ccccc2-4)cc1,–,0.447 µM (active)
CCN(CC)C(=O)N(CC)Cc1ccccc1,-2.25% (inactive),–
CCn1ccnc1CN(C)C(=O)c1cc(COc2ccc(-n3cncn3)cc2)on1,-3.57% (inactive),–
COC(=O)COc1ccc2c(=O)c(Oc3ccccc3Br)coc2c1,-14.6% (inactive),–
COc1ccccc1/C=N\Nc1cc(C)nc(-n2nc(C)cc2C)n1,–,0.251 µM (active)
CN1/C(=C\C(=O)c2cccnc2Cl)C(C)(C)c2ccccc21,33.5% (inactive),–
COc1ccc(-c2n[nH]c(C)c2-c2ccc(OC)c(OC)c2)c(O)c1,–,10 µM (active)
Cc1cccc(-n2cc(CN3CCN(C(=O)c4ncn[nH]4)CC3)c(-c3cccc(F)c3)n2)c1,0.467% (inactive),–
CC(C)Oc1ccc(Cc2n[nH]c(=S)n2Cc2ccccc2)cc1Cl,–,3.98 µM (active)
O=C(NCCCn1ccnc1)Nc1ccc(Cl)cc1Cl,1.19% (inactive),–
Cc1nc2ccccc2c(C)c1C(=O)c1ccc(F)cc1,-4.49% (inactive),–
CC(=O)Nc1ccc(-c2nc3ccccc3o2)cc1,-26.3% (inactive),–
Cc1ccn(CCC(=O)N2c3ccccc3CC2C)n1 (stereo not drawn),-3.48% (inactive),–
COc1ccc(-n2c(C)csc2=S)cc1,13.1% (inactive),–
Cc1ccc(C(C(=O)NCC2CCCO2)N(C(=O)c2snc(C(N)=O)c2N)c2ccc(C(C)C)cc2)o1 (stereo not drawn),40.4% (inactive),–

Compound,"activity change, negative = inhibition",Potency
C/C(=N\c1nc2ccccc2n1C)c1cc(Cl)ccc1O,-4.15% (inactive),–
Cc1cc(-c2csc(N)n2)c(C)n1Cc1ccccc1,13.5% (inactive),–
O=C(NCCCN1CCOCC1)c1cc(-c2cccc(O)c2)on1,-16.9% (inactive),–
COc1ccc(N(CC(=O)N2CCOCC2)S(=O)(=O)c2ccccc2)cc1Cl,-7.47% (inactive),–
CC(=O)c1ccc(S(=O)(=O)N2CCN(C(=O)/C=C/c3ccc4ccccc4n3)CC2)cc1,16.1% (inactive),–
Cc1ccc(S(=O)(=O)N(CC(O)CN2C(=O)NC(C)(C)C2=O)c2cccc([N+](=O)[O-])c2)cc1 (stereo not drawn),0.382% (inactive),–
COc1ccc(-c2cc(=O)oc3cc(OCC(=O)N(C)C4CCS(=O)(=O)C4)ccc23)cc1 (stereo not drawn),1.21% (inactive),–
COc1ccc(Cl)cc1NS(=O)(=O)c1cccc(C(=O)NCC2CCCO2)c1 (stereo not drawn),-22.2% (inactive),–
CCNC(=S)Nc1ccc(OC(F)(F)F)cc1,–,8.91 µM (active)
Cc1cc(C)c(OCC(=O)N/N=C/c2ccco2)c(C)c1,-10.1% (inactive),–
Cn1c(-c2ccc(F)cc2)cnc1SCC(=O)NNC(=O)Cc1ccccc1,-1.11% (inactive),–
O=C(Nc1ccc(S(=O)(=O)N2CCOCC2)cc1)c1ccc2ncsc2c1,-12.2% (inactive),–
O=C(CN1CCN(c2ccc(Cl)cc2)CC1)c1ccccc1,0.492% (inactive),–
Cc1ccc(NC(=O)Cn2nc(C)c3ccccc3c2=O)c(C)c1,16.6% (inactive),–
COc1ccc(N2C(=O)CNC2=S)cc1,-0.234% (inactive),–
O=C(Nc1nnc(C2CC2)s1)c1cc(Cl)sc1Cl,–,11.2 µM (active)
C/[N+]([O-])=C\c1ccc([N+](=O)[O-])o1,–,11.2 µM (active)
Cc1nc2ccccc2cc1OCc1ccc(F)cc1,9.31% (inactive),–
COc1ccccc1-c1n[nH]c2c1[C@H](C)CC[C@H]2C(C)C,–,3.16 µM (active)
Cc1sc2ncn(CC(=O)NCCCC(=O)NCc3ccc(F)cc3)c(=O)c2c1C,3.51% (inactive),–
O=C(NC(=S)NC1CCS(=O)(=O)C1)c1cccc([N+](=O)[O-])c1 (stereo not drawn),-27.1% (inactive),–
COc1ccc(NC(=O)CCC(=O)Nc2nnc(C3CCCCC3)s2)cc1,-27.8% (inactive),–

Compound,"activity change, negative = inhibition",Potency
Cc1ccc(NS(=O)(=O)c2ccc(-c3coc(C)n3)cc2)c(C)c1,22.6% (inactive),–
O=C(O)c1ccccc1-c1ccccc1C(=O)Nc1ccccc1Br,-14.5% (inactive),–
CC(NC(=O)c1ccco1)c1ccc2c(c1)OCO2 (stereo not drawn),-5.06% (inactive),–
CC(C)c1ccc(N(C(=O)c2ccco2)C(C(=O)NC2CCCC2)c2cccnc2)cc1 (stereo not drawn),17.8% (inactive),–
Cc1cc2ccccn2c1C(=O)c1cccc(F)c1,12.6% (inactive),–
Cc1ccccc1NC(=O)CCNS(=O)(=O)c1ccc2[nH]c(=O)oc2c1,-15.3% (inactive),–
CCC1C(=O)NCCN1C(=O)c1ccc2nc(Cc3ccc(OC)cc3)oc2c1 (stereo not drawn),19.5% (inactive),–
O=C(COc1ccc(-n2cnnn2)cc1)Nc1ccccc1Cl,-8.26% (inactive),–
CCOc1ccccc1NC(=O)NC1CCCCCCC1,-21.3% (inactive),–
COC(=O)c1ccc(Nc2ncnc3sccc23)cc1,38.8% (inactive),–
Cc1cc(F)ccc1N1CCC(N2CCN(C)C(CCO)C2)CC1 (stereo not drawn),-2.72% (inactive),–
O=C(CCC(=O)c1cccs1)NC1CCCCCC1,9.7% (inactive),–
Cc1cccc(N(Cc2ccccc2)C(=O)c2ccccc2F)c1,2.6% (inactive),–
N#CC(C(=O)c1ccc(S(=O)(=O)N2CCCCCC2)cc1)c1nc2ccccc2[nH]1 (stereo not drawn),–,12.6 µM (active)
CCCn1nc(NC(=O)C(C)C)c2cc3cc(OC)ccc3nc21,5.01% (inactive),–
O=S(=O)(NCc1ccccn1)c1ccc(F)cc1,-20.3% (inactive),–
Cc1ccc(S(=O)(=O)NCC(=O)Nc2ccc3c(c2)OCCO3)cc1,-2.15% (inactive),–
CCn1c(=O)c(=O)[nH]c2c(=O)oc3ccc(S(=O)(=O)Nc4ccc(OC)cc4)cc3c21,3.51% (inactive),–
COc1ccc(NC(=O)CN2C(=O)CSc3ccc(S(=O)(=O)N4CCC(C)CC4)cc32)cc1,-3.43% (inactive),–
CCc1cc(-c2nnc(SCC(=O)NC3CC3)n2C)cs1,3.75% (inactive),–
COc1ccc(N2CCN(S(=O)(=O)c3ccc4c(c3)N(C(C)=O)CCO4)CC2)cc1,17.5% (inactive),–
COCC1CCN(C(=O)CCc2nnc(C3(c4ccc(Cl)cc4)CCC3)o2)C1 (stereo not drawn),12.5% (inactive),–

Compound,"activity change, negative = inhibition",Potency
COc1cccc(C(=O)NNS(=O)(=O)c2ccc(F)cc2)c1,3.67% (inactive),–
COc1ccc(CNC(=O)C2CCN(C(=O)c3ccccc3)CC2)cc1,2.56% (inactive),–
CN(CCO)S(=O)(=O)c1ccc2c(c1)C(=O)c1cc(S(=O)(=O)N(C)CCO)ccc1-2,0.564% (inactive),–
O=C(NC(=S)Nc1cccc2c(O)cccc12)c1cccc(Br)c1,–,11.2 µM (active)
CCc1nc2ccccc2n(CCOCCOCCn2c(=O)c(CC)nc3ccccc32)c1=O,-24.8% (inactive),–
Cc1ccc(-c2csc(NNC(=O)c3ccccc3)n2)cc1,–,5.01 µM (active)
OC1CSc2nc3ccccc3n2C1 (stereo not drawn),2.37% (inactive),–
COc1cc(OC)c(C(=O)NC2CCCCCC2)cc1OC,3.98% (inactive),–
Cc1cccc(C)c1NC(=O)CS(=O)CC(=O)N1CCN(c2ccccc2)CC1 (stereo not drawn),-19.9% (inactive),–
N#Cc1cc([N+](=O)[O-])ccc1Oc1cccc(/C=N/NC(=O)c2ccc(Cl)cc2)c1,3.47% (inactive),–
CC(C)C[C@H]1CN=C(Nc2ccccc2)N1CC1CCCCC1,-2% (inactive),–
O=[N+]([O-])c1cc(Cl)cc(/C=N/NC(=S)Nc2cc(S(=O)(=O)N3CCOCC3)ccc2Cl)c1O,-35% (inactive),–
Nc1nonc1-n1nnc(C(=O)N/N=C/C2CCCCC2)c1-c1ccccc1,-30.9% (inactive),–
COc1ccc(NC(=O)c2cc([N+](=O)[O-])ccc2NC(=O)CNC2CCCCC2C)c(OC)c1 (stereo not drawn),5.91% (inactive),–
CCC(C)c1ccc(NC(=S)N2CCCC2)cc1 (stereo not drawn),–,8.91 µM (active)
O=S(=O)(Nc1ccccc1Cl)c1cccc2nsnc12,-0.764% (inactive),–
O=C(O)c1[nH]c2ccccc2c1C(c1cccc(O)c1)c1c(C(=O)O)[nH]c2ccccc12,-7.71% (inactive),–
Oc1ccccc1C=NC1CCCCC1N=Cc1ccccc1O (stereo not drawn),-38.2% (inactive),–
CCCCCN(C(=O)CCC(=O)OCC(=O)NCc1ccc(OC)cc1)c1c(N)n(CCCC)c(=O)[nH]c1=O,12.4% (inactive),–
CC(C)NC(=S)NN=C1CCCCCCCCCCC1,–,0.447 µM (active)
O=C(Cc1ccc2c(c1)CCCC2)Nc1ccccc1Cl,8.31% (inactive),–
Cc1cccc(Br)c1,-4.15% (inactive),–

Compound,"activity change, negative = inhibition",Potency
Cc1ccc(-c2nc(CS(=O)(=O)CC(=O)NCc3ccc4c(c3)OCO4)c(C)o2)cc1,-22.5% (inactive),–
Cc1ccc(NC(=S)NCCc2ccc(Cl)cc2)c(C)c1,–,2.82 µM (active)
CCOc1ccc(C(C(=O)NCCOC)N(CCOC)C(=O)CCC(=O)Nc2ccccn2)cc1 (stereo not drawn),-2.5% (inactive),–
CC(NC(=O)Nc1ccccc1)c1ccccc1 (stereo not drawn),-8.38% (inactive),–
O=C(c1ccccc1F)N(Cc1ccccc1)Cc1ccccc1,6.23% (inactive),–
S=c1[nH]cc(-c2ccc(Cl)cc2)n1-c1ccccc1,6.26% (inactive),–
Cn1c(CSCC(=O)Nc2ccccc2)nnc1SCc1ccccc1,5.44% (inactive),–
OCCCN1c2ccccc2Nc2nnc(-c3ccccc3)cc21,–,10 µM (active)
Cc1ccc(C)c(-n2ccnc2SCC(N)=O)c1,10.4% (inactive),–
CC(OC(=O)c1ccc2ccccc2n1)C(=O)c1ccccc1 (stereo not drawn),22.8% (inactive),–
CC1(C)OC2CC3C4CCC5=CC(=O)CCC5(C)C4(F)C(O)CC3(C)[C@]2(C(=O)CCl)O1 (stereo partly drawn),–,10 µM (active)
COc1ccc2c(-c3ccccc3)cc(SCC(=O)N(C)C3CCS(=O)(=O)C3)nc2c1 (stereo not drawn),–,10 µM (active)
NS(=O)(=O)c1ccc(CCNC(=O)c2nc(CS(=O)(=O)c3ccc(Cl)cc3)no2)cc1,6.38% (inactive),–
COc1cc(Cl)ccc1OCc1cc(C(=O)N2CC[C@@H]3CCCC[C@H]3C2)no1,11.1% (inactive),–
CCCn1c(=O)c(C(=O)Nc2cc(C)ccn2)c(O)c2ccccc21,5.16% (inactive),–
COCCN(C(=S)Nc1cccc(Cl)c1C)C(C)c1ccco1 (stereo not drawn),–,7.94 µM (active)
COc1ccc(N(C)C(=O)C2CCN(S(=O)(=O)c3cccc4nsnc34)CC2)cc1,6.09% (inactive),–
O=C1C2CCCN2C(=O)N1CCCCN1CCN(c2cccc(C(F)(F)F)c2)CC1 (stereo not drawn),-13.4% (inactive),–
Fc1ccccc1Cn1cnc(NC(=S)NCCc2ccccc2)n1,12.5% (inactive),–
C=CCN1CCN(C(=O)CCCc2ccccc2)CC1,–,5.62 µM (active)
